Screens deposited in PubChem by The Scripps Research Institute Molecular Screening Center.
Shown are actives, neighbours in structure and some others; about 2.8% of the full set was active somewhere.
bovine MsrA act: bovine MsrA enzyme activators, primary screen, biochemical, absorbance, HTS. Methionine sulfoxide reductase A (Bos taurus). purified bovine MsrA, absorbance read-out. activation, % at 10.6 µM. 0.3% of 360,000 active; in the data active = activation above about 7.5%;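 also: 0% = vehicle and 100% = reference activator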
HGIII-sPLA2 inh: human group III sPLA2 inhibitors, primary screen, biochemical, QFRET, BODIPY PC-A2 liposome substrate | Group 3 secretory phospholipase A2 (Homo sapiens), Q9NZ20 | QFRET BODIPY PC-A2 liposome hydrolysis, fluorescence | inhibition, % at 12.2 µM | 0.56% of 370,000 active;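 active = inhibition above mean plus 3 SD of compounds lying within the high and low control bounds, cut at about 19% in these data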;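 also: 0% = median of test compound wells and 100% = no enzyme DMSO wells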
Target sequence (Q9NZ20 whole entry, looked up): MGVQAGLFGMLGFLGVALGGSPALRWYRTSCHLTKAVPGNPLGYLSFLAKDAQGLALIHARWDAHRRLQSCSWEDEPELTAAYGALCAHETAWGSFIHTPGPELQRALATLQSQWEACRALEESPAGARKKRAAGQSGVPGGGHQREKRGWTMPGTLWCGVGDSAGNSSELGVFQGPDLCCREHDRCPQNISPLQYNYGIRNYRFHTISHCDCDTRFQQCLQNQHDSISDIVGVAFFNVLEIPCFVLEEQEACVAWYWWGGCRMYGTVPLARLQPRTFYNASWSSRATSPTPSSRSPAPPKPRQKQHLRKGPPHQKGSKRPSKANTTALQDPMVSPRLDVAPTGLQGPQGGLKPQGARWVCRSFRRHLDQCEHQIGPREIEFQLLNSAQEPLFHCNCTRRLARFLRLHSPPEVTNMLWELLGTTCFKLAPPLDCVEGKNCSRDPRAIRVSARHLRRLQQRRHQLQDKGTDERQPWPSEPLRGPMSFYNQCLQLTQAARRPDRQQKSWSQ
MsrA inhibitor: bovine MsrA enzyme inhibitors, primary screen, biochemical, absorbance, HTS | Methionine sulfoxide reductase A (Bos taurus) | purified bovine MsrA, absorbance read-out | inhibition, % at 15.5 µM | 0.75% of 360,000 active | AID 651718, 2012; in the data active = inhibition above about 4.5%;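 also: 0% = vehicle wells with enzyme and 100% = reference inhibitor wells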
rCAG binder: binders of r(CAG) RNA repeats, primary screen, biochemical, fluorescence | r(CAG) RNA repeat, TO-PRO-1 dye displacement fluorescence | 1.3% of 370,000 active | AID 651821, 2012 | inhibition, % at 3 µM;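 active = inhibition above the plate cutoff, the mean of all test compounds on that plate plus 3 SD, cut at about 35% in these data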;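 also: 0% = DMSO alone and 100% = 100 µM mitoxantrone as full dye displacement; higher means more dye released from RNA so lower well fluorescence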
rCAG binder conf: small molecules binding CAG repeat RNA – biochemical, fluorescence, confirmation | shares compounds with rCAG binder | r(CAG) RNA repeat, TO-PRO-1 dye displacement fluorescence | inhibition, % at 3 µM | 70% of 4,300 active | AID 652065, 2013;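 active = inhibition above a per-plate cutoff, the mean inhibition of sample wells plus 3 SD, cut at about 35% in these data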;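 also: loss of TO-PRO-1 fluorescence as compound displaces dye from 1x1 AA loop RNA; 0% = DMSO only wells and 100% = 100 µM mitoxantrone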
dCAG dye counter: displacement of TO-PRO-1 from CAG DNA duplex, counter-screen for rCAG RNA repeat binder project, biochemical, fluorescence, TO-PRO-1 dye, d(CAG) DNA oligo; 94% of 4,300 active; shares compounds with rCAG binder; inhibition, % at 3 µM; d(CAG) DNA oligo TO-PRO-1 dye displacement; AID 652068, 2013;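 active = inhibition above its plate's cutoff, the mean test-well inhibition plus 3 SD, cut at about 4.8% in these data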;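 also: 0% = DNA dye mix with DMSO and 100% = 100 µM mitoxantrone; hits displace the dye from DNA and so lower well fluorescence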
* hit, by the source's call; . = not tested or not shown.

SMILES	bovine MsrA act	HGIII-sPLA2 inh	MsrA inhibitor	rCAG binder	rCAG binder conf	dCAG dye counter
COc1ccc(/C=C2/SC(=S)N(NS(=O)(=O)c3ccccc3)C2=O)cc1	-1	-30	1	74*	66*	29*
O=C(NNS(=O)(=O)c1ccc([N+](=O)[O-])cc1)c1ccncc1	-4	1	0	0	.	.
Cc1cc(C)cc(CC(=O)N2CCC2(C)C(=O)NS(=O)(=O)c2ccccc2C)c1 (stereo not drawn)	-2	4	0	17	.	.
COc1cccc(C2C(C(=O)c3cc4ccccc4o3)=C(O)C(=O)N2c2cc(C)on2)c1OC (stereo not drawn)	-5	-20	0	51*	45*	12*
Cc1ccc(-c2csc(NC(=O)c3ccc(F)cc3)c2C(=O)O)cc1	-3	-9	1	63*	39*	8.8*
CC1(C(=O)NS(=O)(=O)c2ccc(Cl)cc2)CCN1C(=O)Cc1cccc2ccccc12 (stereo not drawn)	-1	-32	2	46*	31	7.6*
CCOc1ccc(/C=N/n2c(-c3n[nH]c4c3CCC4)n[nH]c2=S)cc1	.	12	.	8	.	.
NNC(=O)c1cccc(S(=O)(=O)Nc2cccc(C(F)(F)F)c2)c1	-2	-6	-1	6	.	.
CCc1nnc(NS(=O)(=O)c2ccc(NC(=O)c3ccc(Cl)cc3)cc2)s1	-4	-29	1	43*	33	9.1*
CC(C)COC(=O)Nc1nnc(SCCOc2ccccc2)s1	0	-9	0	-1	.	.
N#Cc1c(-c2ccc(F)cc2)cc(-c2cccs2)nc1SCC(=O)O	-3	-18	4	56*	45*	14*
COc1ccc(-c2csc(C(C#N)=C(O)CSc3nccn3C)n2)cc1OC	-13	-3	2	54*	23	7.2*
N#C/C(=C\c1ccc(C(=O)O)cc1)c1nc2sc3c(c2c(=O)[nH]1)CCCC3	-3	-13	-1	45*	55*	22*
COc1cc(-c2nnc(COC(=O)c3cc(C)no3)o2)cc(OC)c1OC	-2	1	1	2	.	.
CC1(C(=O)NS(=O)(=O)c2cccs2)CCN1C(=O)c1ccccc1CCc1ccccc1 (stereo not drawn)	-1	-9	0	44*	34	7.0*
Cc1ccccc1C(=O)c1c[nH]c(C(N)=O)c1	-12	-1	3	-4	.	.
CS(=O)(=O)c1nc(-c2ccccc2)c(-c2ccccc2)[nH]1	-4	0	-1	5	.	.
CCOc1cc(/C=C2/NC(=O)N(CC(=O)Nc3cccc(C)c3)C2=O)ccc1O	-6	-12	3	14	.	.
Cc1ccc(N2C(=O)C3C(C(=O)c4ccccc4)=NN(c4ccccc4)C3C2=O)cc1 (stereo not drawn)	-13	-5	0	4	.	.
COc1ccc(-c2cc(-c3ccc(Cl)cc3)c(C#N)c(SCC(=O)O)n2)cc1	-3	-18	0	80*	85*	55*
COc1ccccc1OCCCOc1cccc(/C=C2\SC(=O)NC2=O)c1	-6	-82	3	78*	83*	51*
CN(C)CCCNC(=O)N1c2ccccc2C=Cc2ccccc21	-2	-3	3	-2	.	.
Cc1nnc(SCC(=O)Nc2cc(S(=O)(=O)N3CCOCC3)ccc2C)s1	-2	-1	0	-1	.	.
Cn1c2ccccc2c2cc(/C=N/NC(=O)c3cc(O)cc(O)c3)ccc21	-5	-15	3	43*	34	18*
O=C(CSc1nc2ccccc2s1)Nc1cc(S(=O)(=O)N2CCOCC2)ccc1O	0	-9	1	49*	40*	16*
SMILES	bovine MsrA act	HGIII-sPLA2 inh	MsrA inhibitor	rCAG binder	rCAG binder conf	dCAG dye counter
Cc1ccc2c(c1)c1ccc3c(c1n2C)C(=O)C=CC3=O	2	12	1	51*	13	9.6*
Cc1c(OC(C(=O)O)c2ccccc2)ccc2c1oc(=O)c1ccccc12 (stereo not drawn)	-3	-3	2	36*	48*	14*
Cc1cc(C)nc(NN=C(c2ccccc2)c2ccccc2)n1	-12	5	1	-4	.	.
COc1cccc(C(O)c2nc(/C=C/c3ccc(C(F)(F)F)cc3)cs2)c1 (stereo not drawn)	2	-9	2	2	.	.
CCOC(=O)N1CCc2c(sc3nc4n(c(=O)c23)N=C(C)CS4)C1	-8	-3	2	2	.	.
COc1ccc(CCN(Cc2cccs2)S(=O)(=O)c2ccc(C(=O)O)cc2)cc1OC	-1	-14	0	36*	37*	5.5*
COc1cc(C=NNC(=O)c2ccccc2NS(=O)(=O)c2cccs2)cc(OC)c1O	-5	-13	4	42*	51*	12*
O=C(Cc1ccc([N+](=O)[O-])cc1)NNC(=O)c1cccs1	0	3	-2	55*	1	0
CCOC(=O)c1c(C(C)(C)C)oc2ccc(OCC#N)cc12	3	1	-1	-1	.	.
O=C(Nc1nccs1)c1cc(-c2ccco2)nc2ccccc12	-5	-1	1	38*	25	17*
O=C(O)CCN1C(=O)/C(=C/c2ccc(-c3nc4ccccc4s3)o2)SC1=S	1	2	1	55*	85*	53*
Cn1nnnc1SCC(=O)NC(=O)c1cccc([N+](=O)[O-])c1	-9	3	0	-2	.	.
COc1ccccc1OCCCOc1ccc(/C=C2\SC(=O)NC2=O)cc1OC	-3	-18	1	32	.	.
O=c1[nH]c2ccccc2nc1-c1c[nH]c2ccccc12	-1	-20	2	43*	16	14*
Cc1ccc(S(=O)(=O)N2[C@@H](c3ccc(C(C)(C)C)cc3)C(C(=O)O)=CC[C@H]2c2ccc(Cl)c(Cl)c2)cc1	-3	-23	0	68*	49*	24*
CC(CO)(CO)NC(=O)c1ccc(C#Cc2cccc(F)c2)cn1	.	9	.	2	.	.
CCOC(=O)c1sc(NC(=O)CSc2n[nH]c(-c3ccccc3)n2)c(C#N)c1C	2	-50	3	60*	56*	19*
Cc1cc(NS(=O)(=O)c2ccc(NC(=O)/C=C/c3c(F)cccc3Cl)cc2)nc(C)n1	-4	-41	0	43*	30	8.7*
CN(C(=O)COc1ccccc1)C1CCS(=O)(=O)C1 (stereo not drawn)	-2	3	0	0	.	.
O=C(O)COc1ccccc1/C=N/NC(=O)CSc1nc2ccccc2n1Cc1ccc(Cl)cc1	0	-43	0	60*	76*	35*
COc1ccc(Cn2nnnc2CN2CCN(c3ccc(OC)cc3)CC2)cc1	5	-1	-1	-9	.	.
Cc1ccccc1C(=O)c1cccn1CC(=O)NC(C)c1ccccc1 (stereo not drawn)	-2	-9	0	-2	.	.
